Data as given in PubChem BioAssay (EPA / NIEHS).
Values joined by “and” are separate entries in the source; they are usually repeats but may differ in a detail not shown here. Equal values may be shown once. A structure can be active in one record and inactive in another. Active and inactive are the calls of the source. The calls were made as follows: active = hit-call score of the fitted dose curve at least 0.9, where 1 is the maximum; inactive = score below 0.9.

Tests used:
Settings in all cases: mRNA level, 48 h; actives raise or lower the signal
CYP3A5 (gene 1577) = test: LTEA_HepaRG_CYP3A5: Life Technologies and Expression Analysis (LTEA) Assay for CYP3A5 using HepaRG (AID 2283493)
Outline: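 Readout was CYP3A5 mRNA by qRT-PCR. HepaRG cultures were exposed for 48 h in serum-free induction medium to chemicals at up to 100 uM, and responses were fitted in both directions relative to DMSO vehicle.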

[1] = read-out: Fatty Acid-Binding Protein 1 (FABP1), FABP1 (gene 2168); test: LTEA_HepaRG_FABP1: Life Technologies and Expression Analysis (LTEA) Assay for Fatty Acid-Binding Protein 1 (FABP1) using HepaRG (AID 2283494)
Outline: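 FABP1 expression by TaqMan qRT-PCR, normalised to three housekeeping genes, in HepaRG cells after 48 h chemical treatment. Eight-point half-log series topping at 100 uM in 0.5% DMSO, duplicates; gain or loss fitted relative to vehicle.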

[2] = read-out: Cytochrome P450 4A22 (Homo sapiens) (UniProt Q5TCH4); test: LTEA_HepaRG_CYP4A22: Life Technologies and Expression Analysis (LTEA) Assay for Cytochrome P450 4A22 (CYP4A22) using HepaRG (AID 2283495)
Outline: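 HepaRG, 48 h post-plating -> serum-free induction medium; dosed 48 h, duplicate, 8 conc. (100 uM top, half-log), 0.5% DMSO. Readout: CYP4A22 mRNA by qRT-PCR, ACTB/GAPDH/POLR2A normalization; gain/loss fit relative to DMSO.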

[3] = read-out: Cytochrome P450 7A1 (Homo sapiens) (UniProt P22680); test: LTEA_HepaRG_CYP7A1: Life Technologies and Expression Analysis (LTEA) Assay for Cytochrome P450 7A1 (CYP7A1) using HepaRG (AID 2283496)
Outline: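 Using 0.5% DMSO as vehicle and baseline, chemicals were tested in duplicate over an 8-point range from 100 uM on HepaRG cells for 48 h; qRT-PCR signals were normalised to ACTB, GAPDH and POLR2A.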

[4] = read-out: Glutathione S-Transferase (GSTA2), GSTA2 (gene 2939); test: LTEA_HepaRG_GSTA2: Life Technologies and Expression Analysis (LTEA) Assay for Glutathione S-Transferase (GSTA2) using HepaRG (AID 2283497)
Outline: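 GSTA2 transcript levels came from Fluidigm TaqMan qRT-PCR normalized to three housekeeping genes, fitted in both directions against DMSO. HepaRG cultures received chemicals for 48 h in serum-free induction medium (0.5% DMSO), 8 half-log concentrations up to 100 uM, duplicate.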

[5] = read-out: Glutamate-cysteine ligase catalytic (GCLC), GCLC (gene 2729); test: LTEA_HepaRG_GCLC: Life Technologies and Expression Analysis (LTEA) Assay for Glutamate-cysteine ligase catalytic (GCLC) using HepaRG (AID 2283498)
Outline: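 Expression by TaqMan qRT-PCR, normalized to three housekeeping genes (ACTB, GAPDH, POLR2A), with up- or down-regulation fitted against DMSO. HepaRG cells dosed in duplicate for 48 h with 8 half-log concentrations up to 100 uM, vehicle 0.5% DMSO.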

[6] = read-out: growth arrest and DNA damage 45 (GADD45G), GADD45G (gene 10912); test: LTEA_HepaRG_GADD45G: Life Technologies and Expression Analysis (LTEA) Assay for growth arrest and DNA damage 45 (GADD45G) using HepaRG (AID 2283499)
Outline: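 HepaRG, 48 h exposure, top 100 uM, half-log 8-point series, 0.5% DMSO vehicle, duplicates. Readout: GADD45G transcript by qRT-PCR (Fluidigm array), housekeeping-normalised (ACTB/GAPDH/POLR2A). Bidirectional curve fit vs DMSO baseline.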

[7] = read-out: Glutathione S-transferase M3 (GSTM3), GSTM3 (gene 2947); test: LTEA_HepaRG_GSTM3: Life Technologies and Expression Analysis (LTEA) Assay for Glutathione S-transferase M3 (GSTM3) using HepaRG (AID 2283501)
Outline: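 qRT-PCR read-out of GSTM3 transcript, normalized to three housekeeping genes, from human HepaRG cells after 48 h chemical exposure. Eight-point half-log series, top 100 uM, 0.5% DMSO vehicle; gain or loss fitted relative to DMSO baseline.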

[8] = read-out: Heat shock 70 kDa protein 1 (HSPA1A), gene 3303; test: LTEA_HepaRG_HSPA1A: Life Technologies and Expression Analysis (LTEA) Assay for Heat shock 70 kDa protein 1 (HSPA1A) using HepaRG (AID 2283502)
Outline: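 An oxidative-stress marker readout: HepaRG cells treated 48 h in duplicate with an eight-point series (highest 100 uM) had HSPA1A mRNA quantified by TaqMan qRT-PCR. Activity was fitted in both directions using 0.5% DMSO as baseline.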

[9] = read-out: Hypoxia-inducible factor 1-alpha (Homo sapiens) (UniProt Q16665); test: LTEA_HepaRG_HIF1A: Life Technologies and Expression Analysis (LTEA) Assay for Hypoxia-inducible factor 1 (HIF1A) Trancription factor using HepaRG (AID 2283503);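 also: HIF1A transcript by TaqMan qRT-PCR normalized to ACTB GAPDH and POLR2A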
Outline: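 Gain- or loss-of-signal HIF1A mRNA changes are fitted against a DMSO baseline. HepaRG cultures receive eight concentrations, highest 100 uM, for 48 h in serum-free induction medium with 0.5% DMSO.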

HGF (gene 3082) = test: LTEA_HepaRG_HGF: Life Technologies and Expression Analysis (LTEA) Assay for Hepatocyte Growth Facto (HGF) using HepaRG (AID 2283505)
Outline: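 HepaRG, 48 h dosing, 8-pt half-log series from 100 uM in 0.5% DMSO, duplicates. Readout: TaqMan qRT-PCR of HGF mRNA, housekeeping-normalized; bidirectional curve fit vs DMSO baseline.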

[10] = read-out: Insulin Like Growth Factor 1 (IGF1), IGF1 (gene 3479); test: LTEA_HepaRG_IGF1: Life Technologies and Expression Analysis (LTEA) Assay for Insulin Like Growth Factor 1 (IGF1) using HepaRG (AID 2283506)
Outline: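 Endpoint: IGF1 mRNA change by qRT-PCR, housekeeping-normalized, fitted bidirectionally relative to 0.5% DMSO vehicle. Human HepaRG cells were treated 48 h in serum-free induction medium, eight half-log concentrations topping at 100 uM.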

[11] = read-out: Intercellular Adhesion Molecule 1 (ICAM1), ICAM1 (gene 3383); test: LTEA_HepaRG_ICAM1: Life Technologies and Expression Analysis (LTEA) Assay for Intercellular Adhesion Molecule 1 (ICAM1) using HepaRG (AID 2283507)
Outline: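 HepaRG, 48 h exposure, 8-pt half-log series from 100 uM, 0.5% DMSO vehicle, duplicates. Readout: TaqMan qRT-PCR mRNA, housekeeping-normalized (ACTB/GAPDH/POLR2A). Bidirectional curve fit vs DMSO baseline.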

[12] = read-out: Insulin-like growth factor-binding protein 1 (IGFBP1), IGFBP1 (gene 3484); test: LTEA_HepaRG_IGFBP1: Life Technologies and Expression Analysis (LTEA) Assay for Insulin-like growth factor-binding protein 1 (IGFBP1) using HepaRG (AID 2283508)
Outline: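 qRT-PCR mRNA read-out (TaqMan, Fluidigm array), normalised to three housekeeping genes; HepaRG cells, 48 h exposure, 8-pt half-log series from 100 uM, 0.5% DMSO vehicle; bidirectional curve fit vs DMSO baseline.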

[13] = read-out: Glutamate-cysteine ligase regulatory (GCLM), GCLM (gene 2730); test: LTEA_HepaRG_GCLM: Life Technologies and Expression Analysis (LTEA) Assay for Glutamate-cysteine ligase regulatory (GCLM) using HepaRG (AID 2283500)
Outline: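 In this multiplexed HepaRG gene-expression assay, GCLM mRNA change after 48 h treatment (8 concentrations, max 100 uM) was scored against DMSO by bidirectional curve fitting.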

[14] = read-out: Interleukin 6 (IL6), IL6 (gene 3569); test: LTEA_HepaRG_IL6: Life Technologies and Expression Analysis (LTEA) Assay for Interleukin 6 (IL6) using HepaRG (AID 2283509)
Outline: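 Transcript levels, normalized to three housekeeping genes, were quantified by qRT-PCR after 48 h chemical treatment of HepaRG cells. Eight-point half-log series from 100 uM in 0.5% DMSO, duplicates. Fitted both directions against DMSO baseline.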

[15] = read-out: Interleukin 6 Receptor (IL6R), IL6R (gene 3570); test: LTEA_HepaRG_IL6R: Life Technologies and Expression Analysis (LTEA) Assay for Interleukin 6 Receptor (IL6R) using HepaRG (AID 2283510)
Outline: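 In this HepaRG screen, test chemicals act on cells for 48 h at up to 100 uM (eight half-log points, duplicate wells). IL6R expression is quantified by qRT-PCR after normalization to ACTB, GAPDH and POLR2A, with DMSO as baseline.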

[16] = read-out: Potassium channel subfamily K member 1 (KCNK1), KCNK1 (gene 3775); test: LTEA_HepaRG_KCNK1: Life Technologies and Expression Analysis (LTEA) Assay for Potassium channel subfamily K member 1 (KCNK1) using HepaRG (AID 2283511)
Outline: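 KCNK1 transcript measured by TaqMan qRT-PCR against three housekeeping genes, after HepaRG cells were treated 48 h with eight half-log concentrations (top 100 uM, 0.5% DMSO). Curves fitted bidirectionally relative to vehicle.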

[17] = read-out: 3-Hydroxy-3-Methylglutaryl-CoA Synthase 2 (HMGCS2), HMGCS2 (gene 3158); test: LTEA_HepaRG_HMGCS2: Life Technologies and Expression Analysis (LTEA) Assay for 3-Hydroxy-3-Methylglutaryl-CoA Synthase 2 (HMGCS2) using HepaRG (AID 2283504)
Outline: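 qRT-PCR read-out of HMGCS2 transcript, normalised to three housekeeping genes, in HepaRG cells after 48 h chemical exposure. Eight-point curves from 100 uM, half-log dilutions, 0.5% DMSO vehicle; gain or loss fitted relative to DMSO baseline.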

[18] = read-out: Keratin 19 (KRT19), KRT19 (gene 3880); test: LTEA_HepaRG_KRT19: Life Technologies and Expression Analysis (LTEA) Assay for Keratin 19 (KRT19) using HepaRG (AID 2283512)
Outline: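 HepaRG, 48 h chemical exposure, 8-pt half-log CRC from 100 uM, 0.5% DMSO vehicle, duplicates. Readout: TaqMan qRT-PCR of KRT19 mRNA, housekeeping-normalized (ACTB/GAPDH/POLR2A). Bidirectional fit vs DMSO baseline.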

Measured: AC50

Hypoxia-inducible factor 1-alpha (Homo sapiens), sequence (Q16665 whole entry, looked up): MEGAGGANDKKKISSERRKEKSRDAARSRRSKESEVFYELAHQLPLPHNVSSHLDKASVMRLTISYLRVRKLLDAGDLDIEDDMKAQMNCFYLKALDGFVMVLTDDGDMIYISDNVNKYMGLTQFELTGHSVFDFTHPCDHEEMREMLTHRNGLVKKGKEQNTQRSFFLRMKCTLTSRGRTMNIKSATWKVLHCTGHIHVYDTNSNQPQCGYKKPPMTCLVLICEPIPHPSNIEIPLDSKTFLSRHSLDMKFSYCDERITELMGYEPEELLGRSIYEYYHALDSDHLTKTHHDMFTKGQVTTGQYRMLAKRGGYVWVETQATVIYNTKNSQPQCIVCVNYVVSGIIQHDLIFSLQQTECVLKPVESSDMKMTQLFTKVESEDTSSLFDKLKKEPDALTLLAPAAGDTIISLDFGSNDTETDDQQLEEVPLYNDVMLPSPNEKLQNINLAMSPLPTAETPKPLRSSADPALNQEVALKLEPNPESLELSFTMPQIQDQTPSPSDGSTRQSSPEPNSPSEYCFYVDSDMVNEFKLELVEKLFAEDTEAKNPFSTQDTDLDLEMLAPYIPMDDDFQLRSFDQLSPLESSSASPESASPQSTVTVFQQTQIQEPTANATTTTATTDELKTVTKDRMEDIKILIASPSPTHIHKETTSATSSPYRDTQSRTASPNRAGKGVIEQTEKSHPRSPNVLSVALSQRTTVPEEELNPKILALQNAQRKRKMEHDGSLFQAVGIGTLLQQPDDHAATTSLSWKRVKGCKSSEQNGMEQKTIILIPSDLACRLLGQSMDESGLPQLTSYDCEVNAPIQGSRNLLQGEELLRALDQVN

O=C(Nc1ccccc1)Nc1cnns1
active: [1] 65.5 µM | [2] 73.5 µM | [3] 50 µM | [4] 65.3 µM | [10] 50 µM | [12] 83.5 µM
inactive: CYP3A5 (gene 1577) | [5] | [6] | [7] | [8] | [9] | HGF (gene 3082) | [11]

CCc1ccc(C(=O)NN(C(=O)c2cc(C)cc(C)c2)C(C)(C)C)cc1
active: [1] 50 µM | [2] 74.4 µM | [3] 4.22 µM | [8] 81.7 µM
not listed: [17] | [18]
inactive: all other assays above

CCOC1Oc2ccc(OS(C)(=O)=O)cc2C1(C)C (stereo unspecified)
active: CYP3A5 (gene 1577) 75.2 µM | [1] 63.7 µM | [2] 62.6 µM | [3] 85.6 µM | [4] 82 µM | [6] 78.3 µM | [17] 79.4 µM | [10] 62.3 µM | [12] 79.4 µM | [14] 89.4 µM
inactive: [5] | [7] | [8] | [9] | HGF (gene 3082) | [11]

ClC1C(Cl)C(Cl)C(Cl)C(Cl)C1Cl (stereo unspecified)
active: [1] 6.88 µM | [2] 9.67 µM and 8.27 µM | [3] 3.88 µM | [6] 0.488 µM | [10] 6.89 µM
inactive: CYP3A5 (gene 1577) | [1] | [3] | [4] | [5] | [6] | [7] | [8] | [9] | HGF (gene 3082) | [11] | [12] | [14]

Oc1ccc(Cl)cc1Cc1ccccc1
inactive: CYP3A5 (gene 1577) | [1] | [2] | [3] | [4] | [5] | [6] | [7] | [8] | [9] | HGF (gene 3082) | [10] | [11] | [12] | [14]
active: CYP3A5 (gene 1577) 50.5 µM | [1] 50.5 µM | [2] 91.8 µM | [3] 76.1 µM | [4] 80.5 µM and 92.2 µM | [7] 91.9 µM | HGF (gene 3082) 83.5 µM | [12] 75.2 µM and 88.5 µM

Oc1cc(Cl)ccc1Oc1ccc(Cl)cc1Cl
inactive: CYP3A5 (gene 1577) | [1] | [2] | [3] | [4] | [5] | [6] | [7] | [8] | [9] | HGF (gene 3082) | [10] | [11] | [12] | [14]
active: CYP3A5 (gene 1577) 51 µM | [1] 88.9 µM | [2] 51 µM and 76.4 µM | [3] 72.8 µM | [4] 83.7 µM | [6] 51 µM | [9] 79 µM | HGF (gene 3082) 51 µM | [10] 69 µM | [12] 71.9 µM | [14] 81.3 µM

OCCOc1ccccc1
not listed: [13] | [15] | [16] | [17] | [18]
inactive: all other assays above

O=C(O)COc1ccc(Cl)cc1Cl
not listed: [12] | [13] | [16] | [18]
inactive: all other assays above

CCN(CC)C(=O)SCc1ccc(Cl)cc1
active: [1] 15.4 µM
not listed: [13] | [15] | [16]
inactive: all other assays above

COc1nn(CSP(=S)(OC)OC)c(=O)s1
not listed: [15] | [17]
inactive: all other assays above
